The values below come from PMC7862700, “An all-to-all approach to the identification of sequence-specific readers for epigenetic DNA modifications on cytosine”.

Common to all, as to experiment: DAPPL (digital affinity profiling via proximity ligation, sequencing); 10 mM Tris-HCl pH 7.5, 50 mM NaCl, 1 mM DTT, 4% glycerol, room temperature, 30 min; GST-TFs on glutathione beads, 16-mer random dsDNA library, 0.1% formaldehyde crosslink after washing; high values mean tight binding
Conditions in all cases: protein: recombinant; tags: N-terminal GST; dsDNA, one strand shown

One assay has as its target T1, ELK1 (Homo sapiens, UniProt P19419 1-428).
T1 sequence: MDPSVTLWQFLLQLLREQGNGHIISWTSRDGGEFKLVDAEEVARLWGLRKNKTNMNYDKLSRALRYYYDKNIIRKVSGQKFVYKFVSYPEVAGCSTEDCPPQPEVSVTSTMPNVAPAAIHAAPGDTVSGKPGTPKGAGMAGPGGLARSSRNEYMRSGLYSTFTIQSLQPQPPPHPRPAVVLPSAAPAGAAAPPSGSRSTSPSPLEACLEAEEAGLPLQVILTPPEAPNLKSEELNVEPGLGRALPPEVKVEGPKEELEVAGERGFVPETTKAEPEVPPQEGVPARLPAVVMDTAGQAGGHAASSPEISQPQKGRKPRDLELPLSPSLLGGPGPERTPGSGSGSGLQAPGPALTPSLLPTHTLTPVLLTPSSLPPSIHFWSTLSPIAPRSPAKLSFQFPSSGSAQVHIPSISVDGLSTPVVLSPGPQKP
Put shortly:
(§1)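 Binding signal is each hexamer's read frequency for a factor divided by its frequency in the tag-only sample. The factors were GST-fused human transcription factors from yeast, captured on glutathione beads, DNA-barcoded and pooled with that sample. Pools were incubated with 200 nmole of a random double-stranded 16-mer DNA library in Tris/NaCl/DTT/glycerol buffer at room temperature for 30 min, then washed, crosslinked with 0.1% formaldehyde, proximity-ligated with BsaI/T4 ligase (1 h, 37 °C), PCR-amplified and sequenced on an Illumina NextSeq500.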

A further assay concerns the target T2, ERG (Homo sapiens, UniProt P11308 1-479).
T2 sequence: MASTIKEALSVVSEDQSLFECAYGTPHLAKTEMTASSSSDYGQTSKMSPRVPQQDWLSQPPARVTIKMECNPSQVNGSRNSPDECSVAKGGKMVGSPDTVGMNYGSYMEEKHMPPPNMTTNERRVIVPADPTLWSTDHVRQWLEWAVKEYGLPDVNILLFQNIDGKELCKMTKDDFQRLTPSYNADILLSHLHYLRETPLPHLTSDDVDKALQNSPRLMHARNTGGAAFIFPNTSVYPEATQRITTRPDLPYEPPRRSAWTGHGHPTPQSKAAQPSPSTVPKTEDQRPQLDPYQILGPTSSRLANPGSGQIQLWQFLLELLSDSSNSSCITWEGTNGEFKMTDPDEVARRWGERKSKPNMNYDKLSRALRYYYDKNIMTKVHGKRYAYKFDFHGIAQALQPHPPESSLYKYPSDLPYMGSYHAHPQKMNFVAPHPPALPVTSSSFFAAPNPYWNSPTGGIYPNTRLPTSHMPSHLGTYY
In short, it runs like this: as §1

The next assay has as its target ELF1 (Homo sapiens, UniProt P32519 1-619). Put shortly: as §1
The target of another assay is T3, EHF (Homo sapiens, UniProt Q9NZC4 1-300).
T3 sequence: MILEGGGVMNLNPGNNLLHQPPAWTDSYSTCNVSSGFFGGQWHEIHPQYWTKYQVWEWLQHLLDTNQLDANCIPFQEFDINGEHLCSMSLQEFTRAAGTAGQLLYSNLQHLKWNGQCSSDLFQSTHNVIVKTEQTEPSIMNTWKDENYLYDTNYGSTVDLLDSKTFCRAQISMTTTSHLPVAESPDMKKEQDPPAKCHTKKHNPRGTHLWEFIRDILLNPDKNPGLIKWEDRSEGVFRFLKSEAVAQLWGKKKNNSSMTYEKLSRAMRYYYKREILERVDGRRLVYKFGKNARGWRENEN
Put shortly:
as §1

A further assay deals with SPI1 (Homo sapiens, UniProt P17947 1-270). Put shortly:
as §1

The target of a further assay is SPIB (Homo sapiens, UniProt Q01892 1-262). In short, it runs like this: as §1
Sequence of SPIB (Q01892 whole entry): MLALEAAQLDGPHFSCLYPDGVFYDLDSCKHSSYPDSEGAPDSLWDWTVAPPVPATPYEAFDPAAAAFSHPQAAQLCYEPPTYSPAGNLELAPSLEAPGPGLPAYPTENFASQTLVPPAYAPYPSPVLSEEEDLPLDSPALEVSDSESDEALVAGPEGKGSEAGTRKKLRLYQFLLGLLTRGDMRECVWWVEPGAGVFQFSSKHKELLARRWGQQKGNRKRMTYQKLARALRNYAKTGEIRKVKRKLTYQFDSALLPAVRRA
A further assay deals with T4, SPIC (Homo sapiens, UniProt Q8N5J4 1-248).
T4 sequence: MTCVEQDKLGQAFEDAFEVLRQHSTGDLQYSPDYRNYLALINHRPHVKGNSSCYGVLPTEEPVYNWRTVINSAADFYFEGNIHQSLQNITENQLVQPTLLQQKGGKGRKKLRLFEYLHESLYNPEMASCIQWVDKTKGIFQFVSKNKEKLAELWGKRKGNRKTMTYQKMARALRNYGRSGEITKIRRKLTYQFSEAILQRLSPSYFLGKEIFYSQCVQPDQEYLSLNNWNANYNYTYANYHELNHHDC
Put shortly:
as §1

The target of a further assay is ELF4 (Homo sapiens, UniProt Q99607 1-663). Put shortly:
as §1

A further assay deals with T5, ELK4 (Homo sapiens, UniProt P28324-2 1-405).
T5 sequence: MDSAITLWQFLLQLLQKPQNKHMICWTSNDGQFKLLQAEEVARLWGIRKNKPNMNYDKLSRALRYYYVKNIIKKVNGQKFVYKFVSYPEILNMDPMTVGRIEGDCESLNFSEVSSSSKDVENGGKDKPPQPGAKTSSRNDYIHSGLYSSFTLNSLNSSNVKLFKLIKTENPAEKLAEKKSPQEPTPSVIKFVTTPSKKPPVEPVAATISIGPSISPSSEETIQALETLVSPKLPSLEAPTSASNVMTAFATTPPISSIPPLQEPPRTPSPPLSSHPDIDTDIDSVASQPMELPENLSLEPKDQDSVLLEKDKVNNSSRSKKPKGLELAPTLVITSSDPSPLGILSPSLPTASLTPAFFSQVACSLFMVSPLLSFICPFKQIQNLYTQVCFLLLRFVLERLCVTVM
Put shortly:
as §1

The target in another assay is T6, ELF3 (Homo sapiens, UniProt P78545 1-371).
T6 sequence: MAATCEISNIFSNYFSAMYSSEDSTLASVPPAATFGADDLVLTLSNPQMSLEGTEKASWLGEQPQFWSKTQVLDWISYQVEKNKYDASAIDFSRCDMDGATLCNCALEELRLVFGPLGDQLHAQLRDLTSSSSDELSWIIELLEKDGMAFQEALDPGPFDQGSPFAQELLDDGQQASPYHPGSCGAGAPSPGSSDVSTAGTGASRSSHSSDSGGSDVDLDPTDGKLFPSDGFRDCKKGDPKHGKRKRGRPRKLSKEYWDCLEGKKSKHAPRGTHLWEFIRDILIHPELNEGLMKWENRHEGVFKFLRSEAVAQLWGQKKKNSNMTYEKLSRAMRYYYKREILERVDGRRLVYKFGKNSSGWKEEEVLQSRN
Put shortly: as §1

Another assay concerns the target ETV1 (Homo sapiens, UniProt P50549 1-477). Put shortly: as §1
The target in another assay is T7, ERF (Homo sapiens, UniProt P50548 1-548).
T7 sequence: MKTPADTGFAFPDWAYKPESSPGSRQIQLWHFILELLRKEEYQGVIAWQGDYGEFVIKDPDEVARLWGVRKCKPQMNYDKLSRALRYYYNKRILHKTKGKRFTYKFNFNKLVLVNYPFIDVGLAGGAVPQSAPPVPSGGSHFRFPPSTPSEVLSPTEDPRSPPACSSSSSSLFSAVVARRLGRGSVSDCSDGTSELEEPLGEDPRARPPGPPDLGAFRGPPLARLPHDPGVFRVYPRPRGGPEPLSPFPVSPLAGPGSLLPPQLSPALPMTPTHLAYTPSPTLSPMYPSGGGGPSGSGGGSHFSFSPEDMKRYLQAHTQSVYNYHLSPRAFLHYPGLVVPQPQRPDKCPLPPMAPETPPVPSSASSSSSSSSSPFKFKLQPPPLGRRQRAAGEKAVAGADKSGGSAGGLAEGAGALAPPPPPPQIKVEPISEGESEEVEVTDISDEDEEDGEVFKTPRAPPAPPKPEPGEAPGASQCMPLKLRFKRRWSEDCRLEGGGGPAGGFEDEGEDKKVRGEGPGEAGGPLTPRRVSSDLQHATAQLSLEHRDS
In short, it runs like this:
as §1

The target in another assay is T8, ETV3L (Homo sapiens, UniProt Q6ZN32 1-361).
T8 sequence: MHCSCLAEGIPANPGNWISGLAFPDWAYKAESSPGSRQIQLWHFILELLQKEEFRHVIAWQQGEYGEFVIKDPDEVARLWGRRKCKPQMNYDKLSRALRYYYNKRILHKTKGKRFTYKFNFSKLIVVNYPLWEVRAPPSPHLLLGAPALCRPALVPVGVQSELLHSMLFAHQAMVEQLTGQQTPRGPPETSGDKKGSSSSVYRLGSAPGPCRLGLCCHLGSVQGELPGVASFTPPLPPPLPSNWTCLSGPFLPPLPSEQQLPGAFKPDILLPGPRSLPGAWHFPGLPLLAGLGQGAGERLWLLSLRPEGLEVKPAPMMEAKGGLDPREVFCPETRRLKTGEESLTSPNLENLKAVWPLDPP
In short, it runs like this:
as §1

The target of a further assay is T9, ETS2 (Homo sapiens, UniProt P15036 1-469).
T9 sequence: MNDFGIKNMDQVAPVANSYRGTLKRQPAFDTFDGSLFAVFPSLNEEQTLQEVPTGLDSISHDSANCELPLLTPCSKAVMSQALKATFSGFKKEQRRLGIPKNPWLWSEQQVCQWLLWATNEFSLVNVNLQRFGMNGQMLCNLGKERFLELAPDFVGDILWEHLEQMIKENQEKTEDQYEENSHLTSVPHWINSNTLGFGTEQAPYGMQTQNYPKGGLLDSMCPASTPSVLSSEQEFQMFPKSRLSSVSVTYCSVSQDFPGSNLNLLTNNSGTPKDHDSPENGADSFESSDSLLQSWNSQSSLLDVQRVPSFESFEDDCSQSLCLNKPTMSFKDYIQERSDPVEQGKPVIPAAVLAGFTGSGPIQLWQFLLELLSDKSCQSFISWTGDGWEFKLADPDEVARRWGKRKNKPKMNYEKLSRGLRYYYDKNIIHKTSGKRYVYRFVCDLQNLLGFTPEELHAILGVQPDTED
In short, it runs like this: as §1

Another assay deals with T10, ETV7 (Homo sapiens, UniProt Q9Y603 1-341).
T10 sequence: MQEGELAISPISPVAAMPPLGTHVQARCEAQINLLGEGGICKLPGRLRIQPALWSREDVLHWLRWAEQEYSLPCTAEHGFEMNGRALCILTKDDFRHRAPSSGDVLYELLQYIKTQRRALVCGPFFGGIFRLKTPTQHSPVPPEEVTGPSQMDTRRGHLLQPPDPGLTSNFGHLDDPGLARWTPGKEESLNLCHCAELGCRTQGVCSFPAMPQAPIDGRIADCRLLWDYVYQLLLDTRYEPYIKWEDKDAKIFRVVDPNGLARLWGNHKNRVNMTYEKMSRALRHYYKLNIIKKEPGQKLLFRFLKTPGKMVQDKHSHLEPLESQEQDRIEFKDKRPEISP
In short, it runs like this:
as §1

The target of a further assay is T11, ETV3 (Homo sapiens, UniProt P41162-2 1-143).
T11 sequence: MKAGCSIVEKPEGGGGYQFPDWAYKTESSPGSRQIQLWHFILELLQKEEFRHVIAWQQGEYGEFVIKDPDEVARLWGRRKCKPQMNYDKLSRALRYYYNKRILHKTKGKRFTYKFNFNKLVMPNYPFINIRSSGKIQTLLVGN
Put shortly: as §1

A further assay addresses ETV6 (Homo sapiens, UniProt P41212 1-452). In short, it runs like this: as §1

Sequence of ELF4 (Q99607 whole entry): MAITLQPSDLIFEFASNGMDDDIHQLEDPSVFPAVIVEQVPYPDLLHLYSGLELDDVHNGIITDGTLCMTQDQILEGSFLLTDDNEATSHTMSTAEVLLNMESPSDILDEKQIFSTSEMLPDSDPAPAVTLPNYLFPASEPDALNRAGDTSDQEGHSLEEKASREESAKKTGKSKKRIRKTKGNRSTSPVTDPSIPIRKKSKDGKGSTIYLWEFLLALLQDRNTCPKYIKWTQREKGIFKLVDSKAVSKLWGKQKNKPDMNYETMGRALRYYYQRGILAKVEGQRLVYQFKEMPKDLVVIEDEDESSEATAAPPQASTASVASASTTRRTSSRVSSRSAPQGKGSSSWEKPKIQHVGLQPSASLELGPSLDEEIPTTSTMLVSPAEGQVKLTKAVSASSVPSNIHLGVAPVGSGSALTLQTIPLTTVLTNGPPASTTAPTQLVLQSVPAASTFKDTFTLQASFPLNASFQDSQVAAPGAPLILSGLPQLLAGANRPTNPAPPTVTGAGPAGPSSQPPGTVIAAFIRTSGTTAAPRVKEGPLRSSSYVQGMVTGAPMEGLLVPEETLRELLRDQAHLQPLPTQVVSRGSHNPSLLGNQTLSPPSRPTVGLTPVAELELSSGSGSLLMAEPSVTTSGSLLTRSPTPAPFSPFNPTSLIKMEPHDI
Sequence of ETV6 (P41212 whole entry): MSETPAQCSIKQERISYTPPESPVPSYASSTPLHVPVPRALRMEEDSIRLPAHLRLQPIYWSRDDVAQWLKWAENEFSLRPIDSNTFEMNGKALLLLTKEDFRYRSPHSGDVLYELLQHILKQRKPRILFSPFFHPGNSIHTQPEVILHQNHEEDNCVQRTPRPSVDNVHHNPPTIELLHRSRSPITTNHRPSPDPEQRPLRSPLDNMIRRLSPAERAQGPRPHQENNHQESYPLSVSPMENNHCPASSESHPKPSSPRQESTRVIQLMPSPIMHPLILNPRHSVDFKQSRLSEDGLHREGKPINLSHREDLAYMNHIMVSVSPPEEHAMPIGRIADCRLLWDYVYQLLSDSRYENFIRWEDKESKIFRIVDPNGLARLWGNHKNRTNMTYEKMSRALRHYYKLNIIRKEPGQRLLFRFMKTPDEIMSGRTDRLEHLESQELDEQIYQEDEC
Sequence of ETV1 (P50549 whole entry): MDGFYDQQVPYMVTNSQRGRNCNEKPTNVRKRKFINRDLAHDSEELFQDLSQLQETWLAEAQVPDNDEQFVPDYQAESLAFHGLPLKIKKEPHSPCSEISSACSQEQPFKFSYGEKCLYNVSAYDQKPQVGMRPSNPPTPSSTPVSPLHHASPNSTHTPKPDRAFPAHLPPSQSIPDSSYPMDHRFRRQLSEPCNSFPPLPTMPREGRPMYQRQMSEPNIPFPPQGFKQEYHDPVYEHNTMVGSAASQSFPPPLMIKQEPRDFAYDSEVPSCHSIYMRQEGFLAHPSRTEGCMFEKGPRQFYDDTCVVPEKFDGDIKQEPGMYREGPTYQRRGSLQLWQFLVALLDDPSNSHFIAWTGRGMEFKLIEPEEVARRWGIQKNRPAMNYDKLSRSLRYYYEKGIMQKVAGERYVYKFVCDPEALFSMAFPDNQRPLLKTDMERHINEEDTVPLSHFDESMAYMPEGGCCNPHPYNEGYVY
Sequence of ELF1 (P32519 whole entry): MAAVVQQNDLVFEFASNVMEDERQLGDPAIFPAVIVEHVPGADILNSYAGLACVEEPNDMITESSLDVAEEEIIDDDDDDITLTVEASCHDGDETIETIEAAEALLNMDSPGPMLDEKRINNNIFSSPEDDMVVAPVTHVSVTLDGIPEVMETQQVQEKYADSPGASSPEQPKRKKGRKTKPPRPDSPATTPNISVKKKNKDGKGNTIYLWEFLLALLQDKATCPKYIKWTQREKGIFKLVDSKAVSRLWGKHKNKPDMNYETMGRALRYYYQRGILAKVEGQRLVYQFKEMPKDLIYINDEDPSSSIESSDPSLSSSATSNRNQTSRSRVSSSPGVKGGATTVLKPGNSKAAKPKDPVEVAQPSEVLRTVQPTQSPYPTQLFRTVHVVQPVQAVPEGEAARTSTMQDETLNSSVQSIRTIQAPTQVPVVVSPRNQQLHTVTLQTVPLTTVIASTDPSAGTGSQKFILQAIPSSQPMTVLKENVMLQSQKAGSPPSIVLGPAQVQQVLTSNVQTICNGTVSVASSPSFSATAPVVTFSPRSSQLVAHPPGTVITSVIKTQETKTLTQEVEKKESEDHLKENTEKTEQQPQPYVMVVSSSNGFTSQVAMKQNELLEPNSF

Take GCCGCT: the binding signal was 1.08 fold enrichment (6-mer frequency, TF over GST control) with ELK1; 1.07 fold enrichment (6-mer frequency, TF over GST control) with ERG; 1.12 fold enrichment (6-mer frequency, TF over GST control) in the assay with ELF1; 1.04 fold enrichment (6-mer frequency, TF over GST control) with EHF; 1.12 fold enrichment (6-mer frequency, TF over GST control) with SPI1; 1.1 fold enrichment (6-mer frequency, TF over GST control) with SPIB. The binding signal was 1.19 fold enrichment (6-mer frequency, TF over GST control) in the assay with SPIC; 1.14 fold enrichment (6-mer frequency, TF over GST control) with ELF4; 1.1 fold enrichment (6-mer frequency, TF over GST control) with ELK4; 1.1 fold enrichment (6-mer frequency, TF over GST control) in the assay with ELF3; 1.15 fold enrichment (6-mer frequency, TF over GST control) with ETV1; 1.23 fold enrichment (6-mer frequency, TF over GST control) with ERF. For the same sequence, the binding signal is 1.01 fold enrichment (6-mer frequency, TF over GST control) with ETV3L; 1.09 fold enrichment (6-mer frequency, TF over GST control) with ETS2; 1.05 fold enrichment (6-mer frequency, TF over GST control) with ETV7; 1.03 fold enrichment (6-mer frequency, TF over GST control) in the assay with ETV3; 1.04 fold enrichment (6-mer frequency, TF over GST control) with ETV6.
